Source: PubChem (NMMLSC)
Beta2AR agonist: beta2AR agonists driving receptor internalization, primary screen, cell-based, FAP fluorogen, flow cytometry; Beta-2 adrenergic receptor (Homo sapiens), P07550; Am2.2-beta2AR cells; response, % (no concentration beside the values); actives 0.43% (n = 340,000);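 active means response above a set limit, near 3 SD of response in nonfluorescent compounds, cut at about 42% in these data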
Target sequence (P07550 whole entry, looked up): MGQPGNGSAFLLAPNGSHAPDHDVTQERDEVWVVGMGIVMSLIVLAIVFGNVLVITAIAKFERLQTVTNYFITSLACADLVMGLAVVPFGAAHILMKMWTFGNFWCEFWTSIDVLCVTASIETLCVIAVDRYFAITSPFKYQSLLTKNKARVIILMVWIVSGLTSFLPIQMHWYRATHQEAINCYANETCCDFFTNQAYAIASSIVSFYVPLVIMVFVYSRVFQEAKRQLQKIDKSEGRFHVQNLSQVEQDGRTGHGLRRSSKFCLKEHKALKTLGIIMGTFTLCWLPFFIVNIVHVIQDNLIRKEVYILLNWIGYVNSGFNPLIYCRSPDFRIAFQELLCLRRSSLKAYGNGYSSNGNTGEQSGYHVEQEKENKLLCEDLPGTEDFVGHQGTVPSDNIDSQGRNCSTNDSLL
MEKK3 PB1 HTS: modulators of MEKK3-MEK5 PB1 binding, primary screen, biochemical, wildtype MEKK3, multiplex bead flow cytometry, Alexa488-MEK5; Mitogen-activated protein kinase kinase kinase 3 (Homo sapiens), Q99759; bead-based flow cytometry, Alexa488-MEK5 binding to MEKK3; actives lie on both sides; 0 = blocked by unlabeled MEK5, 100 = vehicle; binding response (% of control), % at 10 µM; actives 1.4% (n = 290,000); AID 1529, 2009;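 active means binding response more than 3 SD above or below the average of its plate-row segment, actives on both sides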;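 further: Alexa488 bead fluorescence after subtracting the streptavidin-only scavenger bead signal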
MEKK2wt PB1 HTS: modulators of MEK5 binding to wildtype MEKK2, primary screen, biochemical, multiplex bead flow cytometry, Alexa488-MEK5; Mitogen-activated protein kinase kinase kinase 2 (Homo sapiens), Q9Y2U5; Alexa488-MEK5 binding to MEKK2 WT; actives lie on both sides; binding response (% of control), % at 10 µM; actives 1.1% (n = 290,000); in the data active means binding response below about 67% or above about 130%
GRK2 inh: compounds blocking aptamer binding on GRK2 – biochemical, human GRK2, bead flow cytometry, HTS, primary screen. Beta-adrenergic receptor kinase 1 (Homo sapiens), P25098. actives 0.59% (n = 330,000). inhibition of aptamer binding, % at 10 µM. FAM-aptamer displacement from GRK2;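 active means inhibition of aptamer binding above 40%, roughly 3 SD of noise, on plates passing a quality check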;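 further: median bead fluorescence of bound FAM aptamer so fluorescent compounds give negative values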
MEKK2mut PB1 HTS: MEK5 binding signal on mutant MEKK2 PB1, primary screen, biochemical, multiplex bead flow cytometry, Alexa488-MEK5; AID 1530, 2009; percent response, % at 10 µM; actives 0.35% (n = 290,000); Alexa488-MEK5 binding to MEKK2 mutant; in the data active means percent response above about 24%, passing the limit was not always enough
MEKK2wt confirm: modulators of MEK5 binding to wildtype MEKK2, confirmation, biochemical, single concentration, multiplex bead flow cytometry | binding response (% of control), % at 10 µM | Alexa488-MEK5 binding to MEKK2 WT; actives lie on both sides | actives 2.4% (n = 5,900) | shares compounds with MEKK3 PB1 HTS | AID 1892, 2009; in the data active means binding response below about 16% or above about 210%; inactive means in between
MEKK2mut-MEK5: mutant MEKK2 PB1-MEK5 binding signal retest – biochemical, single concentration, multiplex bead flow cytometry, confirmation; shares compounds with MEKK3 PB1 HTS; Alexa488-MEK5 binding to MEKK2 mutant; actives 2% (n = 5,900); percent response, % at 10 µM; in the data active means percent response mostly above about 71%, no sharp cut-off; inactive means mostly below about 38%;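 further: higher means compound restores mutant binding toward wildtype level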
MEKK3-MEK5 inh: MEKK3 wild-type PB1 binding to MEK5, inhibitors, confirmation, biochemical, bead multiplex flow cytometry, single concentration, wildtype; shares compounds with MEKK3 PB1 HTS; Alexa488-MEK5 binding to MEKK3; active compounds read low; binding response (% of control), % at 10 µM; actives 1.8% (n = 5,900); AID 1894, 2009;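 active means binding response below 72% of control, or above a set upper limit, though filed actives all read lower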;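 further: 100% = DMSO only wells and 0% = binding blocked by excess unlabeled MEK5; lower values mean stronger disruption of MEK5 binding to MEKK3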
Beta2AR ag CP1: beta2AR agonists via receptor internalization, confirmation, cell-based, FAP fluorogen, flow cytometry, single point, cherry pick 1; AID 540358, 2011; shares compounds with Beta2AR agonist; actives 25% (n = 1,100); percent response (surface receptor), % at 10 µM; Am2.2-beta2AR cells, FAP surface receptor; active compounds read low;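 active means surface receptor percent response at or below 58%, roughly 3 SD from nonfluorescent compounds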
FAP fluor counter: fluorescence artifact in beta-2AR agonist FAP counterscreen | calls only at 10 µM | 1,100 tested, under 10 active | Am2.2 cells, FAP fluorogen flow cytometry; active compounds read low | shares compounds with Beta2AR agonist;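 active means percent response below a set limit in fluorescence channel 1 and below 50% in channel 8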
Active calls of the source: *; i = inactive; . = not tested or not shown; [ ] = dose if it differs, or a comment. Only some compounds are listed: those with a hit (about 2.9% of all), similar ones and a draw of the others.

SMILES	Beta2AR agonist	MEKK3 PB1 HTS	MEKK2wt PB1 HTS	GRK2 inh	MEKK2mut PB1 HTS	MEKK2wt confirm	MEKK2mut-MEK5	MEKK3-MEK5 inh	Beta2AR ag CP1	FAP fluor counter
CC(=O)N1N=C(c2cccc(NS(C)(=O)=O)c2)CC1c1ccc2c(c1)OCO2 (configuration not stated)	-11	99	106	3	3	.	.	.	.	.
COc1ccccc1-c1nnc(C2CCN(S(=O)(=O)c3ccccc3[N+](=O)[O-])CC2)o1	-2	98	97	0	0	.	.	.	.	.
Cc1nnc(NN)n(N)c1=O	-2	105	100	3	4	.	.	.	.	.
CCN(CC)S(=O)(=O)c1cc(C(=O)Nc2cc(Cl)ccc2N2CCN(C)CC2)ccc1Cl	74*	109	161*	1	24	150	33	108	20*	i
CN(C)CC/C=C1\c2ccccc2Sc2ccc(Cl)cc21	53*	72*[inhibitor]	164*	0	17	136	16	99	97	i
c1cc2c(cc1C1CCCCC1)c1c3n2CCCNC3CCC1 (configuration not stated)	44*	93	165*	0	18	157	25	104	101	i
COC(=O)c1ccccc1NC(=O)COc1ccc(S(=O)(=O)N2CCCC2)cc1C	5	91	91	0	-5	.	.	.	99	i
O=C1NCN(c2ccccc2)C12CCN(CCCC(c1ccc(F)cc1)c1ccc(F)cc1)CC2	49*	113	207*	6	25*	165	50	106	82	i
CCOC(=O)c1ccc(N2Cc3ccccc3C2=NC(=O)c2cccc([N+](=O)[O-])c2)cc1	-9	.	.	0	.	.	.	.	.	.
Cc1ccc(OCC(O)Cn2c(=N)n(Cc3ccccc3)c3ccccc32)cc1 (configuration not stated)	55*	106	140*	0	6	120	8	99	17*	i
COc1cccc(NC(=O)C(c2ccccc2)N2CCCCC2)c1 (configuration not stated)	-1	95	97	1	-1	.	.	.	105	i
Cc1cc(C)n2nc(C(=O)Nc3ccc(S(=O)(=O)N4CCCCC4)cc3)nc2n1	0	98	94	1	0	.	.	.	.	.
C[C@H](CO)N1C[C@H](C)[C@@H](CN(C)S(=O)(=O)c2cccs2)Oc2c(NC(=O)CCC(F)(F)F)cccc2C1=O	-8	.	.	2	.	.	.	.	.	.
Cc1cc(S(=O)(=O)N2CCCC2)ccc1OCC(=O)Nc1ccc(C(N)=O)cc1	2	.	.	2	.	.	.	.	113	i
Cc1cc(C(=O)COC(=O)CNS(=O)(=O)c2ccc3ccccc3c2)c(C)n1-c1ccccc1	47*	164*	102	4	0	99	1	107	98	i
O=C(O)c1cc(O)ccc1NC(=O)c1cccc2ccccc12	69*	132*	122	1	26	100	-3	103	112	i
COc1ccc(C[C@H]2CN3C(=NC[C@@H]3Cc3ccc(O)cc3)N2CCNC(=O)c2ccc(C)c(Br)c2)cc1	47*	111	247*	.	96*	196	48	109	94	i
Cc1ccc(S(=O)(=O)N(Cc2cccnc2)Cc2cc3ccccc3[nH]c2=O)cc1	-11	102	102	0	-3	.	.	.	154	i
c1ccc(CN2CCN(c3nc(NCc4ccco4)c4ccccc4n3)CC2)cc1	9	112	168*	1	29	167	46	111	102	i
COc1cc(CNCCc2c[nH]c3ccccc23)ccc1OCc1ccc(F)cc1	72*	106	197*	0	47*	144	14	87	56*	i
Cc1cccnc1NC(=O)c1ccc(Cl)c(S(=O)(=O)N2CCCCC2)c1	-4	.	.	6	.	.	.	.	.	.
N=c1n(CC(=O)c2ccc([N+](=O)[O-])cc2)c2ccccc2n1Cc1ccc(Cl)cc1	91*	108	138*	0	50	154	58	108	37*	i
Cc1ccc2c(c1)c1c(n2CC(O)CNC2CCCCC2)CCCC1 (configuration not stated)	53*	108	154*	0	21	133	17	99	112	i
CCN(C(=O)COC(=O)C1CCC(C(C)(C)C)CC1)c1c(N)n(Cc2ccccc2)c(=O)[nH]c1=O (configuration not stated)	-13	.	.	.	.	.	.	.	.	.
CC[C@@]1(c2ccccc2)C(=O)N(C(=O)OC)N1C(=O)OC	2	101	83	5	-7	.	.	.	.	.
N=c1n(Cc2ccc(Cl)cc2)c2ccccc2n1CC(O)COc1ccccc1 (configuration not stated)	43*	86	142*	1	3	149	47	105	19*	i
O=C(CSc1ccccn1)Nc1ccc2c(c1)OCO2	6	86	92	0	-27	.	.	.	.	.
c1ccc(Nc2nc(NCc3ccco3)c3ccccc3n2)cc1	18	100	174*	0	10	190	62	115	80	i
